Assay results taken from PubChem BioAssay AID1508600 (Functional Genomics Laboratory (NCATS/FGL), 2020).
Hit rate of the full screen: of about 53,000 sequences, about 3,700 (7%) were called active.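 How the source made its calls: active means gene knockdowns whose robust z-score for IL-1 alpha signal is at least 2 or at most -2, so actives lie on both sides; inactive means the rest.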 The full list was thinned out, with actives kept by preference.

assay: Components of the Cytosolic LPS Sensing Pathway: Gene Identification via Genome-wide siRNA Screen; settings: RAW264.7 macrophages, IL-1a HTRF, actives lie on both sides, screened at 100 nM (by protocol), cells primed 5 h with Pam3CSK4 first;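 further: robust z of the log signal after scaling to non-targeting control siRNA wells of the plate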
How it was run: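 RAW264.7 mouse macrophages reverse-transfected with single siRNAs (100 nM final) for 48h, primed with Pam3CSK4 for 5 hours, then transfected with LipidA for 24 hour. Supernatant IL-1a read by HTRF; values normalized to negative-control median, log-transformed robust z-scores.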

z-score, inactive:
AGGCACGUCUGAUUGCAUGTT against LOC432823 0.578
GGACUCCUCAUGCUGAAGATT against Cdh13 1.97
GGAAAUUUUGAACCUGACATT against Setd3 0.125
CGCAAGAUACCAACACUUATT against Flad1 -0.487
GGAGAAGAGAAUAGAAGAATT against Ren1 -0.0528
GCUGUUACUCUUAAACAAATT against Pdhx 0.254
GGUCAUUCACGUCUGCGUUTT against Kcnj8 -0.292
GGCCUUUGUACAGGACCCATT against Tor2a -1.01
GGAUUGAAGCAGGCAGCUUTT against Purb -0.787
CCCAGGUGAGACCUUUACCTT against Fndc3b -1.76
GGUAUCUACCAGUACGAGATT against Izumo4 -1.59
GGACCUGAACACAGCUACUTT against Stoml1 1.04
GGCUGUCCGUACCUAUAAATT against Cpb1 -1.26
GGAGAUGAAGCUCUGGAUATT against Spock2 0.132
GGAUGUGUCUCACUUCUUGTT against Th -1.5
GCUGAUCAAAUUGGCCUGUTT against Olfr984 -0.703
GGCUGUCACUUUAUAGGCATT against Wrnip1 -0.862
GACCAACCCUCACUAAGCUTT against Tcstv3 -0.364
GGAUGACAUUUCAGUGUGGTT against Matn4 0.561
GGGAAUGGGUCUUGUAAACTT against Ppat -1.4
GGUAUUUCUUUGUGGUGCUTT against Ptch2 1.45
GGAAAAGAUAGAGUUACUUTT against Lrif1 0.484
GGUCAAGUCAGUAACUGCATT against Olfr10 0.747
GGCAACUAAGGCUAAGAAGTT against H1f4 -1.89
GGAGAAUUUGGAAAGUGAGTT against Rnf150 0.0696
GGUGCACUUUGAAUCAGGGTT against Uchl4 0.91
CCAUAUGGCUUGUGGCAGATT against Scn1b -0.245
GGUACUUCACAAUGGACAGTT against Zcchc9 0.951
GGAUCAUUCGGACAAAAGUTT against Pax5 -1.31
GGCCUCAGACCUUCUAUGATT against Mtap -0.149
GGUAUAGCGGUGCAUGUCATT against Bmp8a -0.823
GGGCAACCUGUCACAUUAUTT against Spam1 1.16
CGAGAAAAACGAUUUACUGTT against Orai2 -0.527
GGGUUUUGAAAGAGGAAAATT against Osbpl8 1.52
GGAGAGCUGCAUCAAAAAGTT against Prdm16 0.545
GACUCCCAGCUGGCUAUGATT against Ifna9 0.583
GGCAAUGAUGAGACCUAGUTT against Mybbp1a 0.0956
GCGAUGAGACAGAUGUCGATT against Tcof1 -0.0757
GGCCAAUAAAGAAACAAACTT against Cst9 1.08
GCACUUUAAGAGACAAUGUTT against Gpr63 0.302
GCCACGACCUGGAACAACUTT against Taf6l -0.479
GGAAGAAAAAAACUUCGUUTT against Gabrg3 0.186
GGUGUCCAGUUCAUCCAGGTT against Vxn 1.15
GGCCUUCGUCAUCUUCAAGTT against Snrpa 1.05
CCAUACAAGUAUCCGAACUTT against 1700102P08Rik 1.03
GGAAGAAUUCUCAAAGAAUTT against Scyl3 -0.343
GGGACAUCAGAUUAUUCAUTT against Zfp87 1.43
CGGAGCCAAAUACGAAGGGTT against Jph3 -0.548
GCAUGCUGACACUUACUUUTT against Olfr878 -0.872
CCACUUUCACAUGAAGUUATT against Eif2s3x -0.7
GCCAAGCUUGUCCAUUGAUTT against Akap9 -0.443
GGAAUGUUUCUUUAUCACATT against Slc35e4 -0.837
GGCUUUGAUUAUGUUCCCATT against Fcer2a -0.188
GGCCGUUAUGUUUUACAAGTT against Dnajc19 0.00748
CCUCGUCGAGUGGAAAAUUTT against Pxylp1 -0.574
UCAACUCAAACUAUGUCGATT against Hoxb4 -0.172
GGAGAAAAAAUUCUUAUCCTT against Prmt2 -0.31
CCAUGUCUUGAACUUGGAUTT against Tsks 0.793
GGCCAAUAGGACAUAUCUATT against Qprt -0.443
GGUUUUCAGUACAUCCUGGTT against Cryba4 0.183
GGAACAAUGCUCAAUUUUUTT against Rfc1 1.63
CGUUAACUCUCGGACGAUCTT against Fitm1 0.576
GGCCAAGCACGAUAAAUACTT against Stub1 -1.08
CCUACUUGGGAAAGUUCGCTT against Egr3 1.5
GCAGGAACACUGGUUUGAATT against Otud5 -0.653
GGCUGGAGCCUCAAAUAUCTT against Rapsn -0.574
GGUUCAACAAAACAGGCUUTT against Serpina1f -1.01
GGCAGCGAUUGACAAAAUGTT against Eefsec -0.756
GCUAAAGUGAGCAGCGGGATT against Gipc3 0.218
GCUGUUGUUUGCUAGCAAATT against Lipa 0.973
GGAAUUCCUUACCUUCUUATT against Cyp2c65 -0.269
CGAGAAUACAUUGAGGAGUTT against Hook2 0.926
GGAGAAAAACUGAGCAGCCTT against Chst12 -1.72
GGAGGAAAAACAGUGCAGATT against Smchd1 -1.54
GGGACACUAGAAGUAGGGATT against Pramel4 0.299
CAUUUACAUUCUUAUUACCTT against Olfr473 -1.43
CGGAAGAAGCCAGUUAAGATT against Apol9b 0.665
GGACACUAUGCAAUCACCCTT against Rnf216 -0.481
GGCCUUUAAUUUCUUACACTT against Akt1s1 -0.6
GGAUGUUAAAGCAAGUGUATT against Olfr1153 0.169
GGCUAAAUUCUACUUGAUATT against Ppfibp1 -1.89
GGUCCAGUUGGAGAUGACATT against Ube2d3 -1.04
GGACAGCUCUCUCCAUACATT against Tlr9 0.653
CCUCAGAACAAAUGAAAAUTT against Nlk -0.62
GCACCGUGUCGUUGACUUGTT against Trim56 0.566
CCCAUGCUUAUUACCGAGATT against Rab37 0.0517

z-score, active:
GCGUGCUUAUGAACAUAGUTT against Spen 2.02
GGAGGACCAUUGUAAGUAGTT against 9930022D16Rik 2.17
GCCAAGCAUUAAGUGAUAATT against Setmar 2.7
GGGACUGAAAUCUAUUUUGTT against Zfp217 2.16
GGUUCUUGGAUAAAUCAAGTT against Mrpl40 2.41
GCCAAUGCAGGGUAAGUACTT against Tmtc2 -2.83
GGGUGUAGUCCUGAAAGUATT against Arpc5l 2.45
GCACUGUAUUCUUGAGCACTT against 1700020L24Rik 2.06
GGUCGAUUUGUCCUUGUGCTT against Rassf7 -2.04
GGCAGCAGCAAGUUUCUUCTT against Rbm38 -2.31
GGAAAUAAUUCACUCACCATT against Eya1 -2.99
GGAGGUUGGGAUGAAUUAUTT against Rab6b 4.26
GGCCCUCAAACAGUGCAAATT against Chchd10 2.09
GCGUGGUUUCUGAAUACAUTT against Nt5e 6.67
GCAUGAGUUAGACCAUAAUTT against Phf12 -2.59
GGAAAACUUGAGGCGGAUCTT against Enkd1 2.63
GGAAGUUCCACCAUACCUCTT against Cypt4 -2.5
GGUCCUUUGAUGCUGACUGTT against Sfrp4 -2.07
GGUAAUAUUUCGUGCUUUATT against Lamb1 2.1
GGCAACUUCAAGUCCAUAUTT against Pnma3 3.18
CCGCUGAAAAUGGAAGUUATT against Mrgprb4 -2.21
GGCUUUCAAGCUAACUGAUTT against Sf3b2 -2.39
